This note sets out measurements from PubChem BioAssay (NCATS).

Test [1] can be described thus: P-glycoprotein substrates identified in KB-8-5-11 adenocarcinoma cell line, qHTS therapeutic library screen (AID 1346987). Further: nearly all actives have a fitted effect of over 65% in size. Further: potency means the concentration at half of the fitted maximal effect. A digest of the protocol: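 Compounds are pinned in dose-response onto KB-8-5-11 cells (500 cells/well, colchicine-free medium) and left 72 h at 37 degree C. CellTiter-Glo luminescence then yields AC50 values.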
Test [2] in a line: NS1 protein of Zika virus - qHTS assay to identify small molecule inhibitors in human HEK 293 cells (AID 1347053). Further: nearly all actives have a fitted effect of over 55% in size. Further: potency means the concentration at half of the fitted maximal effect. A digest of the protocol:
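Readout was TR-FRET using paired anti-NS1 antibodies after 24 h infection of HEK 293 cells with ZIKV MR766 (MOI = 0.5). Compound preceded virus by 1 h; reduced signal reflects lower NS1 expression.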

In test [3] the target is Parathyroid hormone/parathyroid hormone-related peptide receptor (Homo sapiens) (UniProt Q03431). Nature of the test: qHTS for PTHR1 Agonists: Optimization Screen against the NCGC LOPAC library (AID 1347079).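 Further: GloSensor cAMP luminescence in HEK-293 GP2 cells expressing human PTHR1 with IBMX.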 A digest of the protocol: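 HEK-293 GP2 cells, PTHR1 + GloSensor cAMP; 3000 cells/well, o/n. Luciferin + IBMX 0.5mM each (stock), 1 hr 37C. Cpd titration, 1 hr 37C. Lum after 15 min RT. Ctrl M-PTH(1-15) top 10uM.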
For orientation: Quantitative high-throughput screening tests each substance at several concentrations.

A short description of test [4]: qHTS for Inhibitors of the Functional Ribonucleoprotein Complex (vRNP) of Lassa (LASV) Arenavirus: LASV Primary Screen - GLuc reporter signal (AID 1347082; calls by dose curve; tested in HEK293 reporter line; further: nearly all actives have a fitted effect of over 60% in size; further: potency means the concentration at half of the fitted maximal effect).
A short description of test [5]: qHTS for Inhibitors of the Functional Ribonucleoprotein Complex (vRNP) of Lassa (LASV) Arenavirus: Viability assay - alamar blue signal for LASV Primary Screen (AID 1347083; calls by dose curve; tested in HEK293 reporter line; further: nearly all actives have a fitted effect of over 80% in size; further: potency means the concentration at half of the fitted maximal effect).
A short description of test [6]: qHTS for Inhibitors of the Functional Ribonucleoprotein Complex (vRNP) of Lymphocytic Choriomeningitis Arenaviruses (LCMV): Viability assay - alamar blue signal for LCMV Primary Screen (AID 1347085; calls by dose curve; tested in HEK293 reporter line; further: nearly all actives have a fitted effect of over 80% in size; further: potency means the concentration at half of the fitted maximal effect).
Test [7] has as its target Nucleoprotein (Lymphocytic choriomeningitis virus (strain Armstrong)) (UniProt P09992). Briefly: qHTS for Inhibitors of the Functional Ribonucleoprotein Complex (vRNP) of Lymphocytic Choriomeningitis Arenaviruses (LCMV): LCMV Primary Screen - GLuc reporter signal (AID 1347086; calls by dose curve; further: series mostly up to about 57 µM; nearly all actives have a fitted effect of over 70% in size).
Test [8] can be described thus: qHTS of pediatric cancer cell lines to identify multiple opportunities for drug repurposing: Primary screen for TC32 cells (AID 1347089). Further: nearly all actives have a fitted effect of over 60% in size. Further: potency means the concentration at half of the fitted maximal effect. A digest of the protocol:
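Measured quantity: luminescence from CellTiter-Glo, reflecting metabolically active TC32 cells following 48 h of compound. Curves came straight from multi-point titrations, with 8 or 11 points in primary and 11 in confirmatory screening.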

Test [9] can be described thus: qHTS of pediatric cancer cell lines to identify multiple opportunities for drug repurposing: Primary screen for DAOY cells (AID 1347090). Further: series mostly up to about 46 µM; nearly all actives have a fitted effect of over 55% in size. A digest of the protocol: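 Cell viability, CellTiter-Glo luminescence; 500-1,000 cells/well, 8- or 11-point titration, 48 h compound exposure at 37 degrees C, 5% CO2. Controls: DMSO neutral, bortezomib 2.3 µM final as positive.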

Test [10] has as its target Atrial natriuretic peptide receptor 2 (Homo sapiens) (UniProt P20594). Nature of the test: Natriuretic polypeptide receptor (hNpr2) antagonism - Pilot subtype selectivity assay (AID 1347050; calls by dose curve). A digest of the protocol: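 Antagonist mode: compounds (LOPAC1280, seven 1:5 dilutions) added 30 min before 1 nM hNppC stimulation of hNpr2-HEK293 cGMP-sensor cells; luminescence read before and 20 min after agonist at ambient temperature.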

The nature of test [11]: Natriuretic polypeptide receptor (hNpr1) antagonism - Pilot counterscreen GloSensor control cell line (AID 1347045; calls by dose curve; further: series mostly up to about 38 µM). A digest of the protocol:
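Control counterscreen: luciferase cGMP-biosensor HEK293 cells (no Npr1) received compound for 30 min at room temperature after GloSensor substrate loading. Luminescence was measured before and 20 min after soluble guanylyl cyclase activation by 50 uM nitroprusside.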

In test [12] the target is T1, Tyrosine-protein phosphatase non-receptor type substrate 1 (Homo sapiens) + Leukocyte surface antigen CD47 (Homo sapiens) (UniProt P78324+Q08722). Nature of the test: CD47-SIRPalpha protein protein interaction - LANCE assay qHTS validation (AID 1347057; active means well fitted curve in the direction sought with a large enough effect in the signal ratio, with a control signal flat, not every such curve was filed as active; the % refers to the signal ratio; further: series mostly up to about 38 µM). A digest of the protocol: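 Inhibition of soluble CD47/SIRPalpha ectodomain association by titrated compounds, measured as 665/615 nm time-resolved FRET ratio after sequential 30 min room-temperature incubations.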
Background: TR-FRET usually uses a lanthanide donor and a delayed reading to cut background.

In test [13] the target is T1, Tyrosine-protein phosphatase non-receptor type substrate 1 (Homo sapiens) + Leukocyte surface antigen CD47 (Homo sapiens). Briefly: CD47-SIRPalpha protein protein interaction - HTRF assay qHTS validation (AID 1347058; active means well fitted curve in the direction sought with a large enough effect in the signal ratio, not every such curve was filed as active; the % refers to the signal ratio; further: series mostly up to about 38 µM). A digest of the protocol: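 Soluble extracellular domains (6His-CD47, Avi-tag-biotinylated SIRPalpha) in PBS pH 7.4 with 0.05% IGEPAL CA-630. Compounds were preincubated 30 min at RT with CD47 and anti-His-Eu, then SIRPalpha and SAV-XL665 were added. TR-FRET 665/615 ratio.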

Test [14] has the same target. Briefly: CD47-SIRPalpha protein protein interaction - Alpha assay qHTS validation (AID 1347059).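 Further: bead proximity luminescence from CD47 binding SIRPalpha after compound preincubation with SIRPalpha.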 A digest of the protocol:
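AlphaScreen signal between CD47-His (12.5 nM) and biotin-SIRPalpha (25 nM) soluble extracellular domains, bead-captured via Ni-NTA and streptavidin. Compounds, in 7-point titrations, met SIRPalpha 30 min before CD47; PBS pH 7.4 with 0.05% IGEPAL.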

Each structure is given as a SMILES string. Where “and” joins values, the source holds several entries; their conditions need not be identical. Equal values may be shown once. Records with an inconclusive call do not appear. Where a structure was tested more than once in an assay, its records may differ in their call. Calls of active or inactive are those of the source. Unless noted, the call rests on the fitted dose curve; in most records, active means well fitted curve in the direction sought with a large enough effect; inconclusive means small, poorly fitted or top-dose-only effect, or another doubt; inactive means no such curve, though single readings can be large; an effect the other way counts as inactive or inconclusive.

Parathyroid hormone/parathyroid hormone-related peptide receptor (Homo sapiens), sequence (Q03431 whole entry, looked up): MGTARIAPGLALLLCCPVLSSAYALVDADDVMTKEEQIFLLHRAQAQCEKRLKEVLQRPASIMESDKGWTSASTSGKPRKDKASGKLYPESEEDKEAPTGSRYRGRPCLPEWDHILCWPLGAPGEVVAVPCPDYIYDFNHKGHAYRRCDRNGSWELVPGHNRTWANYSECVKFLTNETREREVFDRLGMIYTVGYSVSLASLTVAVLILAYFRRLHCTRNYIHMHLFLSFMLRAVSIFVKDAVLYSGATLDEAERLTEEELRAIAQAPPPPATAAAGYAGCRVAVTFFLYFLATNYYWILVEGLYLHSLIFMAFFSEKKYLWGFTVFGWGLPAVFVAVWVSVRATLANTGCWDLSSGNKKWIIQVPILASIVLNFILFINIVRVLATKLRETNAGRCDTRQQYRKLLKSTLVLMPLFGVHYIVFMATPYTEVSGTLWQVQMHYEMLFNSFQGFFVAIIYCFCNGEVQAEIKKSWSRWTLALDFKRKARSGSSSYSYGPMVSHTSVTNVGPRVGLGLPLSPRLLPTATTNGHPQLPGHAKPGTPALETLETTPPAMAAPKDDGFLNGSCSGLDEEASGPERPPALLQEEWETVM
T1 sequence (P78324 whole entry, looked up, the tested form may be a part): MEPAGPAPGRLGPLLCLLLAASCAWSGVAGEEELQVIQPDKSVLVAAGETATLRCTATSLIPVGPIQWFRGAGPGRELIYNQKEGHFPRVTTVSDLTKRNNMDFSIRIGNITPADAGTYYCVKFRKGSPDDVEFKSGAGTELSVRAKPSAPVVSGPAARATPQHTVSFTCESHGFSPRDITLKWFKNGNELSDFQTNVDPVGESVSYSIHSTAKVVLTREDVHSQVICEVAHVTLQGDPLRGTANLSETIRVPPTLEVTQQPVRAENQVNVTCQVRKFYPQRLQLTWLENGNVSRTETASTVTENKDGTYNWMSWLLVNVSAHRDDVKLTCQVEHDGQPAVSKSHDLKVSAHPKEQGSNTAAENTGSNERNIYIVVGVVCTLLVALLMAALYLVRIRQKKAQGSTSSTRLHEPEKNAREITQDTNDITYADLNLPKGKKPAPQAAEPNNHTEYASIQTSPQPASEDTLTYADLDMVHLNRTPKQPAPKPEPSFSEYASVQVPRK
T1 sequence (Q08722 whole entry, looked up, the tested form may be a part): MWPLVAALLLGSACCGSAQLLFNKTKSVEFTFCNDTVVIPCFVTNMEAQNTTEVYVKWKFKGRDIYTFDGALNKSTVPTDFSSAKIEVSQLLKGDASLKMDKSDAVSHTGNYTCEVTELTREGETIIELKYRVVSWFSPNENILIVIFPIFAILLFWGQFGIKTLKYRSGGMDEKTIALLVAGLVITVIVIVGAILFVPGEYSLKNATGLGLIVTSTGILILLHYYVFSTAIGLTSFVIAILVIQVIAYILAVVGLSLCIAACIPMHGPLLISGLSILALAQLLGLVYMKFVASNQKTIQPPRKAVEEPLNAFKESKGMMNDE
Nucleoprotein (Lymphocytic choriomeningitis virus (strain Armstrong)), sequence (P09992 whole entry, looked up): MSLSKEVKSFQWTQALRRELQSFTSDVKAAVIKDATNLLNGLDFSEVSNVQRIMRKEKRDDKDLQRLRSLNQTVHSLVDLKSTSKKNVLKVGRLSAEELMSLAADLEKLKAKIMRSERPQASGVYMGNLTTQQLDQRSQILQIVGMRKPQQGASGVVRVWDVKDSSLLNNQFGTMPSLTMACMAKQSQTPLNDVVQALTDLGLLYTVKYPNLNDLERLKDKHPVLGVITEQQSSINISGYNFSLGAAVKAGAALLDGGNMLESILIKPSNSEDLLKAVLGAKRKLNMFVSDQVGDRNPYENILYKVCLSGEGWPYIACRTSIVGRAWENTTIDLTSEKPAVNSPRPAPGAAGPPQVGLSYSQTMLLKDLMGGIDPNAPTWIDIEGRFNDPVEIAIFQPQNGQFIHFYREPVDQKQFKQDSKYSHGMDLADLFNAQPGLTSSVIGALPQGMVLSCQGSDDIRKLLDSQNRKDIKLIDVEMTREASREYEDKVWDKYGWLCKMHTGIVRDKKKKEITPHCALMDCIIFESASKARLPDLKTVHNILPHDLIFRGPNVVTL
Atrial natriuretic peptide receptor 2 (Homo sapiens), sequence (P20594 whole entry, looked up): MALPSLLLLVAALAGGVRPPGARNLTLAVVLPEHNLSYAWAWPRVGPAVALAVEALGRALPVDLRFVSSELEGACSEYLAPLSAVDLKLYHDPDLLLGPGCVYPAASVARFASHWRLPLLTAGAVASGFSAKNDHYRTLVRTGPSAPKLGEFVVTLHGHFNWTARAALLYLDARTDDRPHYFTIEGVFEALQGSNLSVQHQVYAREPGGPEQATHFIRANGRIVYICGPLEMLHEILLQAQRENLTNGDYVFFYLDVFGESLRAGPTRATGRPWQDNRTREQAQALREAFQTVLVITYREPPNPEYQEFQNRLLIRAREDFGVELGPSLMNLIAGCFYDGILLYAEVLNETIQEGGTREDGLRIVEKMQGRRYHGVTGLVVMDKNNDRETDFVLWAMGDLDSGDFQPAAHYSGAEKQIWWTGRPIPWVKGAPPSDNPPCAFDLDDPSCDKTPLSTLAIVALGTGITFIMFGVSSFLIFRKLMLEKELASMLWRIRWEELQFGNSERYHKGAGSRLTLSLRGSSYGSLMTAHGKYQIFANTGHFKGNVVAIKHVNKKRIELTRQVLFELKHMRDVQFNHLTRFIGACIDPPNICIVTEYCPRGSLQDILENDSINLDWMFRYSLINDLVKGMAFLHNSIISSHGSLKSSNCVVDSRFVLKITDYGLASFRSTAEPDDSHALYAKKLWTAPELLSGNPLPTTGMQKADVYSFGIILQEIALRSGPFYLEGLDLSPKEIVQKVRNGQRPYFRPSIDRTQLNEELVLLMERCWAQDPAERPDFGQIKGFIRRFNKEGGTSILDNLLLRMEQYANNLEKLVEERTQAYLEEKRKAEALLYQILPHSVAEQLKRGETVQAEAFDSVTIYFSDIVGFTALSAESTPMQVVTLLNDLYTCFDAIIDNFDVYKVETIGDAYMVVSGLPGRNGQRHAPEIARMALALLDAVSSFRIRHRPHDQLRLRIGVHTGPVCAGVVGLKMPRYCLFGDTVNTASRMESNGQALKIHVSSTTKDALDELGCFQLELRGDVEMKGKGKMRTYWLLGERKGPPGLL

Regarding `COc1ccc(C(CN(C)C)C2(O)CCCCC2)cc1` (configuration not stated), the Potency result in [1], in test [2], in test [4], in [5], in test [6] and in test [7] was “inactive” throughout. Also, the Potency result in [8] and in test [9] was “inactive” each time. Besides, the outcome in [3] was inactive.

Consider `COc1ccc(Cc2nccc3cc(OC)c(OC)cc23)cc1OC`, for which the Potency in [1] is 880 nM (active) and inactive. In addition, the Potency result in [2], in test [5], in [6] and in test [8] was “inactive” in each case.

Consider `Clc1cccc(N2CCNCC2)c1`, for which the Potency entry in test [1], in test [2], in test [4], in test [5], in test [6] and in [7] was “inactive” in each case. Moreover, the Potency entry in test [8] and in test [9] was “inactive” in each case.

In the case of `Cn1ccc2cc3c(cc21)CCN3C(=O)Nc1cccnc1`, in test [4], the Potency result was “inactive”.

As to `OCCN1C[C@H](O)[C@@H](O)[C@H](O)[C@H]1CO`, the Potency entry in test [4] and in test [5] was “inactive” throughout.

For the molecule `CC(C)NCC(O)c1ccccc1Cl` (configuration not stated), the Potency entry in test [1], in test [4], in test [5], in test [6], in test [7] and in test [8] was “inactive” in each case. Further, the Potency entry in test [9] is “inactive”.

For the molecule `CC(C)n1c(/C=C/[C@@H](O)C[C@@H](O)CC(=O)O)c(-c2ccc(F)cc2)c2ccccc21`, the Potency result in [4] is “inactive”.

As to `CC(=O)[C@]1(O)Cc2c(O)c3c(c(O)c2[C@@H](O[C@H]2C[C@H](N)[C@H](O)[C@H](C)O2)C1)C(=O)c1ccccc1C3=O`, the Potency in [4] was 3.98 µM (active).

For the molecule `Cc1ccc2c(c1)C1CN(C)CCC1N2` (configuration not stated), the Potency result in test [1], in test [4], in [5], in test [6], in [7] and in test [8] was “inactive” in each case.

Turning to `CC[C@@H](CO)NC(=O)[C@@H]1C=C2c3cccc4[nH]cc(c34)C[C@H]2N(C)C1`, the Potency result in [10], in test [2], in test [4], in test [5], in test [6] and in test [7] was “inactive” in each case. In test [8], the Potency entry is “inactive”. In addition, the result in [3] was inactive.

On to `COC(=O)C1=C(C)NC(C)=C(C(=O)OC(C)C)C1c1cccc2nonc12` (configuration not stated), for which the Potency result in test [4] was “inactive”.

For `CSc1ccc2c(c1)N(CCC1CCCCN1C)c1ccccc1S2` (configuration not stated), in test [4], the Potency entry is “inactive”.

In the case of `FC(F)(F)c1cccc(C2=CCN(CCc3ccc4ccccc4c3)CC2)c1`, the Potency result in test [1], in test [4], in test [5], in [6], in test [7] and in [8] was “inactive” in each case.

`C[C@@H]1O[C@@H](O[C@H]2C[C@@H](O)[C@]3(CO)[C@H]4[C@H](O)C[C@]5(C)[C@@H](C6=CC(=O)OC6)CC[C@]5(O)[C@@H]4CC[C@]3(O)C2)[C@H](O)[C@H](O)[C@H]1O`: the Potency result in [11] and in test [10] was “inactive” each time. The Potency was 13.2 nM (active) and inactive in test [2]; 109 nM (active) and 44.7 nM (active) in test [5]; 122 nM (active) and 89.1 nM (active) in [6]; 131 nM (active) and 93.8 nM (active) in test [8]. Further, the outcome in test [12], in [13], in [14] and in [3] was inactive.

Regarding `O=c1[nH]c2ccccc2n1C1CCN(CCCC(c2ccc(F)cc2)c2ccc(F)cc2)CC1`, the Potency entry in [10], in test [2], in test [5], in test [6] and in test [8] was “inactive” each time. Further, the result in test [12], in [13], in [14] and in test [3] was inactive.

With `CN(C)[C@@H]1C(=O)C(C(N)=O)=C(O)[C@@]2(O)C(=O)C3=C(O)c4c(O)cccc4[C@@](C)(O)[C@H]3C[C@@H]12`, the Potency result in [1], in test [4], in test [5], in [6], in test [7] and in [8] was “inactive” throughout. The Potency result in [9] is “inactive”.

Regarding `C=CC(=O)Nc1cc2c(Nc3ccc(F)c(Cl)c3)ncnc2cc1OCCCN1CCOCC1`, the Potency result in test [4] was “inactive”.

Regarding `COc1c(C)c2c(c(O)c1C/C=C(\C)CCC(=O)OCCN1CCOCC1)C(=O)OC2`, the Potency result in [4] is “inactive”.

`O=c1[nH]c2ccccc2n1CCCN1CCC(n2c(=O)[nH]c3cc(Cl)ccc32)CC1`: the Potency result in test [2], in test [4], in test [5], in [6], in [7] and in test [8] was “inactive” each time. In addition, the outcome in test [12], in test [13], in test [14] and in test [3] was inactive.

Turning to `CCCSc1ccc2nc(NC(=O)OC)[nH]c2c1`, in [4], the Potency result is “inactive”.

For `O=C1NCN(c2ccccc2)C12CCN(CC1COc3ccccc3O1)CC2` (configuration not stated), the Potency entry in test [11], in test [10], in test [2], in [4], in [5] and in test [6] was “inactive” in each case. The Potency entry in test [7] and in test [8] was “inactive” each time. The outcome in test [12], in test [13], in [14] and in test [3] was inactive.
